According to PubChem BioAssay (Tox21):
Several values for one entry are separate records, joined by “and”; a condition that tells them apart may be missing. Equal values may be shown once. Records with an inconclusive call do not appear. Activity calls are given as the source filed them. Unless noted, calls follow the shape of the dose curve; as a rule, active = well fitted curve in the direction sought with a large enough effect in the repeat runs; inconclusive = weak or mixed curves; inactive = no such curve, though single readings can be large; an effect the other way counts as inactive or inconclusive.

Assays:
[1] = Human pregnane X receptor (PXR) small molecule agonists, qHTS cell viability counter screen (AID 1346977); also: nearly all actives have a fitted effect of over 50% in size; also: potency is read from the fitted curve at half-maximal effect
Outline: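 After a 5hr pre-incubation, PXR-Luc HepG2 cells received compounds plus positive control in DMSO and were kept 24hr at 37C. Cell viability was quantified by fluorescence from CellTiter-Fluor added for the final hour.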

[2] = Caspase-3/7 induction in HepG2 cells by small molecules, qHTS assay (AID 1346978); also: nearly all actives have a fitted effect of over 15% in size; also: potency is read from the fitted curve at half-maximal effect
Outline: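 Wild-type HepG2 cells (2,000/well) were settled 5 h at 37 C, 5% CO2, then exposed to compounds in DMSO for 17 h. Caspase-3/7 activity was read by luminescence 30 min after adding Caspase-Glo 3/7 reagent at room temperature.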

[3] = Caspase-3/7 induction in CHO-K1 cells by small molecules, qHTS assay (AID 1346980); also: nearly all actives have a fitted effect of over 15% in size; also: potency is read from the fitted curve at half-maximal effect
Outline: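 Wild-type cells were seeded at 1,500 per well and settled 5 hr at 37 C, 5% CO2, then exposed to DMSO-dissolved compounds for 17 hr. Caspase-Glo 3/7 reagent was added, and luminescence was read after 30min at room temperature.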

[4] = Caspase-3/7 induction in HepG2 cells by small molecules, qHTS cell viability counter screen (AID 1346981); also: nearly all actives have a fitted effect of over 30% in size; also: potency is read from the fitted curve at half-maximal effect; as to activity change, negative = cytotoxicity: series mostly up to about 92 µM
Outline: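 Fluorescence read-out of live-cell protease activity (CellTiter-Fluor) after 1 hr with reagent. This was measured in the same wells as the caspase-3/7 luminescence, on HepG2 cells exposed to DMSO-dissolved compounds for 16 hr at 37 C.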

[5] = molecular target: Nuclear receptor subfamily 1 group I member 2 (Homo sapiens) (UniProt O75469); assay: Human pregnane X receptor (PXR) small molecule agonists, qHTS assay (AID 1346982); also: nearly all actives have a fitted effect of over 35% in size; also: potency is read from the fitted curve at half-maximal effect
Nuclear receptor subfamily 1 group I member 2 (Homo sapiens), sequence (O75469 whole entry, looked up): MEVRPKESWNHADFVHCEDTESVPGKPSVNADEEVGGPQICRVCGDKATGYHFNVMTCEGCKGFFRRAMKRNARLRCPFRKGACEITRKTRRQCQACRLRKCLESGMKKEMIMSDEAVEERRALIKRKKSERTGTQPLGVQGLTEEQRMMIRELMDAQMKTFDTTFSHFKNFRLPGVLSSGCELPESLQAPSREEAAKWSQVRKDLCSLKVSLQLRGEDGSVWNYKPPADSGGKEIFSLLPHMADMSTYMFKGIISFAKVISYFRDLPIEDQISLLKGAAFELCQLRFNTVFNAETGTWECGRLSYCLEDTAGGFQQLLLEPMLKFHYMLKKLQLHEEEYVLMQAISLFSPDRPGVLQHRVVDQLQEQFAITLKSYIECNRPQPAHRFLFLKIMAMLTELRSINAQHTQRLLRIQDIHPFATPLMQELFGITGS
Outline: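 HepG2 PXR-Luc reporter line, 5% charcoal-stripped FBS; 5 hr pre-incubation, compound (DMSO) 24 hr at 37 C/5% CO2; ONE-Glo 30 min RT; luminescence read-out.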

[6] = molecular target: Acetylcholinesterase (Homo sapiens) (UniProt P22303); assay: Acetylcholinesterase (AChE) small molecule antagonists: colormetric cell-based qHTS assay (AID 1347395; calls by dose curve; also: nearly all actives have a fitted effect of over 30% in size; also: potency is read from the fitted curve at half-maximal effect)
Acetylcholinesterase (Homo sapiens), sequence (P22303 whole entry, looked up): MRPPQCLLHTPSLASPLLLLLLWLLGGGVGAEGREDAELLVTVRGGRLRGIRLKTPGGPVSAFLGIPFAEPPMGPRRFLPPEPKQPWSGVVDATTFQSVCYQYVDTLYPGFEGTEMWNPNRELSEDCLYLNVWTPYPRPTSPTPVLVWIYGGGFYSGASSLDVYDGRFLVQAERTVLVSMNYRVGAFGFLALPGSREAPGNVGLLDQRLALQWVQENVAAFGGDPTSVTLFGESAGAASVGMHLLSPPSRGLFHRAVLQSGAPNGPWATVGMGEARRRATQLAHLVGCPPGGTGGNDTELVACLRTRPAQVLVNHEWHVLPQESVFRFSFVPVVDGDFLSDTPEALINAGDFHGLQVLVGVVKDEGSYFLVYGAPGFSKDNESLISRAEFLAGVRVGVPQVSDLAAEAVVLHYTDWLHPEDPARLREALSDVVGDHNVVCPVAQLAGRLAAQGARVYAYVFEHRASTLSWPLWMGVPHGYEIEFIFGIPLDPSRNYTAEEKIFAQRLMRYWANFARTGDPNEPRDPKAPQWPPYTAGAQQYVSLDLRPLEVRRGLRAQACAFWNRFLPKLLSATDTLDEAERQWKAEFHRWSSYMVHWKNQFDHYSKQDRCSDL
Outline: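 In this cell-based qHTS, attached SH-SY5Y cells were treated with test chemicals for 30 min, after which acetylthiocholine hydrolysis was followed by DTNB colour development over 90 min at 37 C.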

[7] = molecular target: Acetylcholinesterase (Homo sapiens) (UniProt P22303); assay: Acetylcholinesterase (AChE) small molecule antagonists: fluorescence cell-based qHTS assay (AID 1347398; calls by dose curve; also: nearly all actives have a fitted effect of over 50% in size); conditions: Potency: AChE activity
Outline: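 Using neuroblastoma SH-SY5Y cells as the enzyme source, test chemicals are preincubated 30 min at 37 C; AChE-driven acetylthiocholine cleavage is then quantified by thiocholine-dependent Thiolite Green fluorescence after 40 min at room temperature.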

[8] = molecular target: Acetylcholinesterase (Homo sapiens) (UniProt P22303); assay: Acetylcholinesterase (AChE) small molecule antagonists: enzyme-based qHTS assay with human liver microsomes (AID 1347399; calls by dose curve; also: nearly all actives have a fitted effect of over 60% in size); conditions: Potency: qHTS inhibition
Outline: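 Recombinant human AChE (50 mU/mL in the enzyme mix) and human liver microsomes (0.25 mg/mL final) were preincubated with compound and NADPH (0.25 mg/mL final) for 30 min at 37 C. Acetylthiocholine/DTNB was then added; thiocholine was read colorimetrically after 10 min at room temperature.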

[9] = molecular target: Cytochrome P450 2D6 (Homo sapiens) (UniProt P10635); assay: Cytochrome P450 Family 2 Subfamily D Member 6 (CYP2D6) small molecule antagonists: luciferase reporter qHTS assay (AID 1671196); also: nearly all actives have a fitted effect of over 50% in size; also: potency is read from the fitted curve at half-maximal effect; as to activity change, negative = inhibition: series mostly up to about 120 µM
Cytochrome P450 2D6 (Homo sapiens), sequence (P10635 whole entry, looked up): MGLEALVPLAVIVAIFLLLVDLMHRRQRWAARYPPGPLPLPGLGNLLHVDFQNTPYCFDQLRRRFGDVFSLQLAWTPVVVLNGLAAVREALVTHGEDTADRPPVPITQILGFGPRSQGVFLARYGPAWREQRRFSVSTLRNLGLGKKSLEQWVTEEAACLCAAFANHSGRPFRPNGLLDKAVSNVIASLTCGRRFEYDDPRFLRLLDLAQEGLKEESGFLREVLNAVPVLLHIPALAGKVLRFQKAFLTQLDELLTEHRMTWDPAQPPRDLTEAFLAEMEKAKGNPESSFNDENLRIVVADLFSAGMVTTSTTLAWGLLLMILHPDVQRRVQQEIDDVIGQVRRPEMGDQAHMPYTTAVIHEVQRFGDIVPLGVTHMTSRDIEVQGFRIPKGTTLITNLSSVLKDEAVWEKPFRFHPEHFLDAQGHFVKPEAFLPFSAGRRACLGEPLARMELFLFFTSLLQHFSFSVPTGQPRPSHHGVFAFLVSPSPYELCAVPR
Outline: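 Luminogenic proluciferin substrate, CYP2D6 enzyme; 10 min RT preincubation with compound, NADPH regeneration system added, 1 h RT. Stop/detection reagent, 20 min RT, luminescence read (RLU). Signal proportional to CYP activity.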

[10] = molecular target: Cytochrome P450 2C19 (Homo sapiens) (UniProt P33261); assay: Cytochrome P450 Family 2 Subfamily C Member 19 (CYP2C19) small molecule antagonists: luciferase reporter qHTS assay (AID 1671197); also: nearly all actives have a fitted effect of over 65% in size; also: potency is read from the fitted curve at half-maximal effect; as to activity change, negative = inhibition: series mostly up to about 120 µM
Cytochrome P450 2C19 (Homo sapiens), sequence (P33261 whole entry, looked up): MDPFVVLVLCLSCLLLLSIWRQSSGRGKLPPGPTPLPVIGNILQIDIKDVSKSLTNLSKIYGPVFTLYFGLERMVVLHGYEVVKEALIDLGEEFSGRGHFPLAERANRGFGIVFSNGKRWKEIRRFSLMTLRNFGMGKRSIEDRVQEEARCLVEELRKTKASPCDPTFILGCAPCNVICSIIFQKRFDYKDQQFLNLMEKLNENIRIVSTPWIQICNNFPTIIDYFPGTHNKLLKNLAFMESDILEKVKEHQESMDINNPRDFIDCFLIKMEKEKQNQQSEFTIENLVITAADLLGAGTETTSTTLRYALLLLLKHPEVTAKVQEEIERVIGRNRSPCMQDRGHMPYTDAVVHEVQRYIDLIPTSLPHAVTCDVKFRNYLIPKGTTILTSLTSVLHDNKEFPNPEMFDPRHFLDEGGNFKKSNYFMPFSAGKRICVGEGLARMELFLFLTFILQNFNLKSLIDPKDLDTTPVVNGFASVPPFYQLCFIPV
Outline: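 Luminescent readout of CYP2C19 activity: luciferin product detected 20 min after adding detection reagent. Before that, compound and enzyme-substrate mix preincubated 10 min at room temperature; NADPH-regenerating system started a 1 h, 37C reaction. Ketoconazole as positive control.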

[11] = molecular target: Cytochrome P450 1A2 (Homo sapiens) (UniProt P05177); assay: Cytochrome P450 Family 1 Subfamily A Member 2 (CYP1A2) small molecule antagonists: luciferase reporter qHTS assay (AID 1671199); also: nearly all actives have a fitted effect of over 50% in size; also: potency is read from the fitted curve at half-maximal effect; as to activity change, negative = inhibition: series mostly up to about 120 µM
Outline: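 Luminescence readout (relative luminescence units) after luciferin detection reagent, 20 min RT. Preceded by 1 h room-temperature CYP1A2 reaction with NADPH regeneration solution following 10 min compound preincubation with enzyme and proluciferin substrate. Furafylline positive control.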

[12] = molecular target: Voltage-gated inwardly rectifying potassium channel KCNH2 (Homo sapiens) (UniProt Q12809); assay: Human Ether-a-go-go-Related Gene (hERG) channel small molecule antagonists: fluorescence cell-based qHTS assay (AID 1671200); also: nearly all actives have a fitted effect of over 50% in size; also: potency is read from the fitted curve at half-maximal effect;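 as to activity change, negative = inhibition: hERG-expressing U2OS cells given a thallium stimulus after FluxOR II dye loading; series mostly up to about 77 µM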
Voltage-gated inwardly rectifying potassium channel KCNH2 (Homo sapiens), sequence (Q12809 whole entry, looked up): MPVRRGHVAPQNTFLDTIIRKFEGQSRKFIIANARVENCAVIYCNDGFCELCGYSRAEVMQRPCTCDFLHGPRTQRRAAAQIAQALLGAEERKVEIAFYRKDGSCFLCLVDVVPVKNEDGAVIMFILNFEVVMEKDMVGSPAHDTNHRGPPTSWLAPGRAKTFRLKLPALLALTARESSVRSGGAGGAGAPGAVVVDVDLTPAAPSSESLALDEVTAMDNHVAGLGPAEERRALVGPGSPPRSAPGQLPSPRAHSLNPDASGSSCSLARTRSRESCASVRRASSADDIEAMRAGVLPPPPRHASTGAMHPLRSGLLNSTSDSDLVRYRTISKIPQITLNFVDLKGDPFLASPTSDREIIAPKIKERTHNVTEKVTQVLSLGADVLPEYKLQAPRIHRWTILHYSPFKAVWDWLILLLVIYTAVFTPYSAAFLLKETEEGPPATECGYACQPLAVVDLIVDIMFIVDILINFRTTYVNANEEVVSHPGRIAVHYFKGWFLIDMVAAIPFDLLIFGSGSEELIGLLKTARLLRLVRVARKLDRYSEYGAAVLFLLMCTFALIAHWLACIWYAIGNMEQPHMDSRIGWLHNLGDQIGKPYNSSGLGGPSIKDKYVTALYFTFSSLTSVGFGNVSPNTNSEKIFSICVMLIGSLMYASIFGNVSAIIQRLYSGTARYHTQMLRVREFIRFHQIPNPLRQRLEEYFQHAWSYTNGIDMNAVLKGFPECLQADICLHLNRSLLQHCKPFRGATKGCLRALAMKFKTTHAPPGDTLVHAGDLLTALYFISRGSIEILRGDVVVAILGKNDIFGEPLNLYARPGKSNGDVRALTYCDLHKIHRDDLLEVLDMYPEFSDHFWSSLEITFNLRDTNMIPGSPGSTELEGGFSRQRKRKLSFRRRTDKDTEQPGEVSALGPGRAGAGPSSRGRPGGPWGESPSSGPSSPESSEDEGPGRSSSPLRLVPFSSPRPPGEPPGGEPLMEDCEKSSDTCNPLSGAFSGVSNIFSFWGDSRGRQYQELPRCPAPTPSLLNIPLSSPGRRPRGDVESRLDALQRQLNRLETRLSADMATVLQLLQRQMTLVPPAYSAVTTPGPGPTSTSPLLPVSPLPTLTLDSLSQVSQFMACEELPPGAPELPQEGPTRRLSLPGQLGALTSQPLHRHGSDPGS
Outline: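 Cell line hERG-U2OS; dye FluxOR II, 1 h RT dark; Tl+ stimulus; ex 480/em 540 nm, read each second for 2 min.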

[13] = molecular target: Cytochrome P450 3A4 (Homo sapiens) (UniProt P08684); assay: Cytochrome P450 Family 3 Subfamily A Member 4 (CYP3A4) small molecule antagonists: luciferase reporter qHTS assay (AID 1671201); also: nearly all actives have a fitted effect of over 50% in size; also: potency is read from the fitted curve at half-maximal effect; as to activity change, negative = inhibition: series mostly up to about 120 µM
Cytochrome P450 3A4 (Homo sapiens), sequence (P08684 whole entry, looked up): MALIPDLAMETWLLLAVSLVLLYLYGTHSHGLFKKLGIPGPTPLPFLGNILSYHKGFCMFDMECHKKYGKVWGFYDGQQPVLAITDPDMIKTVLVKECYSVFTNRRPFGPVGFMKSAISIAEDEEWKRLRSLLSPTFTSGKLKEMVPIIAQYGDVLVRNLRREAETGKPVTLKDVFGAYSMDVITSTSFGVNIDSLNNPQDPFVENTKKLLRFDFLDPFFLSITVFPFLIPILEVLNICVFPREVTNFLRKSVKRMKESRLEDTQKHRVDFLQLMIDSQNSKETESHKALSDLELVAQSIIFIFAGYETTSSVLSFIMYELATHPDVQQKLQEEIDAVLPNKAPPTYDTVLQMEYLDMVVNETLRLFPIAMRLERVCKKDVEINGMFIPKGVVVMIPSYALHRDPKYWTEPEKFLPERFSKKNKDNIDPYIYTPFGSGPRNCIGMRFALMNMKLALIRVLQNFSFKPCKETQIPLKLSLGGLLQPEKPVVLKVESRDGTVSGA
Outline: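 Room-temperature assay throughout: 10 min compound–enzyme/substrate preincubation, 1 h reaction after NADPH regeneration solution, 20 min detection. Luciferin formed from proluciferin substrate is quantified by luminescence.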

[14] = Caspase-3/7 induction in CHO-K1 cells by small molecules, qHTS cell viability counter screen (AID 1346979); also: nearly all actives have a fitted effect of over 35% in size; also: potency is read from the fitted curve at half-maximal effect
Outline: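 Multiplexed with Caspase-Glo 3/7 in CHO-K1 cells, this counter screen added CellTiter-Fluor after 16hr of compound exposure and recorded fluorescence 1hr later.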

[15] = molecular target: Acetylcholinesterase (Homo sapiens) (UniProt P22303); assay: Acetylcholinesterase (AChE) small molecule antagonists: enzyme-based qHTS assay (AID 1347397; calls by dose curve; also: nearly all actives have a fitted effect of over 55% in size); conditions: Potency: AChE enzyme activity inhibition
Outline: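 Compound or DMSO vehicle was pin-transferred onto recombinant human AChE (50 mU/mL as dispensed) and left 30 min at room temperature. Acetylthiocholine with DTNB then started the reaction, read colorimetrically 10 min later.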

[16] = molecular target: Nuclear receptor subfamily 1 group I member 2 (Rattus norvegicus) (UniProt Q9R1A7); assay: Rat pregnane X receptor (rPXR) activation by small molecules, qHTS assay (AID 1346983); conditions: rPXR luciferase reporter cells, One-Glo luminescence, 24 h; max activation: hits give high values; also: nearly all actives have a fitted effect of over 20% in size
Nuclear receptor subfamily 1 group I member 2 (Rattus norvegicus), sequence (Q9R1A7 whole entry, looked up): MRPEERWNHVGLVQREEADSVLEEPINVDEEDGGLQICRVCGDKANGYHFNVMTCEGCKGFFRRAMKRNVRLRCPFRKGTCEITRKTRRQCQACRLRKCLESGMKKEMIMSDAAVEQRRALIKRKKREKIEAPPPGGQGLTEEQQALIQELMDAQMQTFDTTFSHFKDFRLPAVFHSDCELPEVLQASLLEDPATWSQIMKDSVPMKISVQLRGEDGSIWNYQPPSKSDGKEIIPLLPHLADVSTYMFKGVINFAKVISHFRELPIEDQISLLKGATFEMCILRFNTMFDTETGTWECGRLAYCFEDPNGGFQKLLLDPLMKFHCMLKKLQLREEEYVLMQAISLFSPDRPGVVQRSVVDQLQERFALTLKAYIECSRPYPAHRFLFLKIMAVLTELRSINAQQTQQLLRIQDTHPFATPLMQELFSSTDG
Outline: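 Cell-based rPXR luciferase reporter assay, 2,000 cells per well, rested 5hr at 37 C before compound addition in DMSO, then 24 hr at 37 C. One-Glo reagent was added and luminescence read after 30 min at room temperature.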

[17] = molecular target: Nuclear receptor subfamily 1 group I member 2 (Homo sapiens) (UniProt O75469); assay: CYP3A4 induction through human pregnane X receptor (PXR) by small molecules, qHTS assay (AID 1346984); also: nearly all actives have a fitted effect of over 40% in size
Outline: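 HepG2-derived DPX-2 line carrying PXR plus a CYP3A4-promoter luciferase reporter; cells plated 5 hr, compound-exposed 24 hr at 37C. CYP3A4 activity probed with 3uM (final) Luciferin-IPA for 3hr, then luciferase read after One-Glo.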

[18] = molecular target: Nuclear receptor subfamily 1 group I member 2 (Homo sapiens) (UniProt O75469); assay: Human pregnane X receptor (PXR) activation by small molecules, qHTS assay (AID 1346985); also: nearly all actives have a fitted effect of over 40% in size
Outline: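 DPX-2 cells (HepG2 co-transfected with a PXR response element and a CYP3A4-promoter luciferase construct) were seeded at 2,000 per well, rested 5 hr at 37C, then exposed to DMSO-dissolved compounds for 24 hr. Activation was read as luciferase luminescence.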

[19] = molecular target: Cytochrome P450 2C9 (Homo sapiens) (UniProt P11712); assay: Cytochrome P450 Family 2 Subfamily C Member 9 (CYP2C9) small molecule antagonists: luciferase reporter qHTS assay (AID 1671198); also: nearly all actives have a fitted effect of over 50% in size; also: potency is read from the fitted curve at half-maximal effect; as to activity change, negative = inhibition: series mostly up to about 120 µM
Cytochrome P450 2C9 (Homo sapiens), sequence (P11712 whole entry, looked up): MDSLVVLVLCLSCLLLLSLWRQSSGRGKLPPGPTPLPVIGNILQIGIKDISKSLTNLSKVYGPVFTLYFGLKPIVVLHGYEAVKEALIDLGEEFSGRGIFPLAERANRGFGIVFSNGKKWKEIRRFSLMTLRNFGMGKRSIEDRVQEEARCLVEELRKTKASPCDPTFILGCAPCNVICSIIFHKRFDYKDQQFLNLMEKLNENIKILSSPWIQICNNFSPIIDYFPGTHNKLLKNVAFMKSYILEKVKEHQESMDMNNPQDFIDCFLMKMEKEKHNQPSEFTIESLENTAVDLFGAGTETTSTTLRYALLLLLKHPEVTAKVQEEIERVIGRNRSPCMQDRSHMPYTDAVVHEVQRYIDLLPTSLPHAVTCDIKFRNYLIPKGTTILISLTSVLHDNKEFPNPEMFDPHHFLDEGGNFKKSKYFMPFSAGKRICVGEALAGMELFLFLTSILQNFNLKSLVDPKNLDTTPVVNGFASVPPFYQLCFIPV
Outline: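 CYP2C9 activity was measured with a P450-Glo proluciferin substrate. Enzyme–substrate mix was held with compound for 10 min at room temperature, then NADPH regeneration solution was added for 1 h at 37C. Luciferin product was read as luminescence.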
% is scaled to controls: 0 for no effect and ±100 for the full control effect.

CC1(C)[C@H](/C=C2\CCSC2=O)[C@@H]1C(=O)OCc1coc(Cc2ccccc2)c1
active: Potency [5] 21.7 µM | Potency [9] 39.9 µM | Potency [10] 2.24 µM | Potency [11] 22.4 µM | Potency [13] 3.99 µM
inactive: Potency [1] | Potency [2] | Potency [3] | Potency [4] | Potency [6] | Potency [7] | Potency [8] | Potency [12]

CC(=O)[O-].CC(=O)[O-].CC(=O)[O-].[Sb+3]
inactive: activity change, negative = cytotoxicity [1] 2.16% [at 3.27 µM] | caspase activation [2] 1.01% [at 3.27 µM] | activity change, negative = cytotoxicity [14] 4.75% [at 3.27 µM] | caspase-3/7 activation [3] -0.0038% [at 3.27 µM] | activity change, negative = cytotoxicity [4] -0.0636% [at 3.27 µM] | activity change, negative = inhibition [12] 0.0833% [at 2.72 µM]

C=CC(=O)[O][Sn]([CH2]CCC)([CH2]CCC)[CH2]CCC
active: Potency [1] 0.686 µM | Potency [2] 2.43 µM | Potency [14] 0.686 µM | Potency [3] 1.22 µM | Potency [4] 3.86 µM | Potency [9] 1.26 µM | Potency [10] 0.894 µM | Potency [12] 6.16 µM | Potency [13] 25.2 µM
inactive: Potency [6] | Potency [8]

Oc1cc(Cl)cc(Cl)c1
inactive: Potency [1] | Potency [2] | Potency [3] | Potency [4] | Potency [6] | Potency [15] | Potency [7] | Potency [8] | Potency [10] | Potency [12] | Potency [13]
active: Potency [5] 69.3 µM | Potency [11] 32 µM

CCCCn1cc[n+](C)c1.[Cl][Fe-]([Cl])([Cl])[Cl]
inactive: Potency [1] | Potency [2] | Potency [14] | Potency [3] | Potency [4] | Potency [12]

O=[N+]([O-])c1ccccc1-c1ccccc1
inactive: Potency [1] | Potency [2] | Potency [3] | Potency [4] | Potency [5] | Potency [6] | Potency [15] | Potency [7] | Potency [8] | Potency [9] | Potency [12] | Potency [13]
active: Potency [10] 35.6 µM | Potency [11] 1.59 µM

CN
inactive: Potency [1] | Potency [2] | Potency [14] | Potency [3] | Potency [4] | Potency [12]

Clc1ccc(C2(Cn3cncn3)OCCO2)c(Cl)c1
inactive: Potency [1] | Potency [2] | Potency [14] | Potency [3] | max activation [16] -0.146% | Potency [17] | Potency [18] | Potency [15] | Potency [7] | Potency [8] | Potency [12]
active: Potency [9] 63.3 µM | Potency [10] 3.17 µM | Potency [19] 17.8 µM | Potency [11] 28.3 µM | Potency [13] 0.502 µM

COc1nc(C)nc(NC(=O)NS(=O)(=O)c2ccccc2Cl)n1
inactive: Potency [1] | Potency [2] | Potency [3] | Potency [4] | Potency [5] | Potency [6] | Potency [7] | Potency [8] | Potency [10] | Potency [12] | Potency [13]

CC(=O)[O-].CC(=O)[O-].[Co+2]
inactive: Potency [1] | Potency [2] | Potency [14] | Potency [3] | Potency [4] | Potency [12]

C[N+]1(C)[C@@H]2CC[C@H]1CC(OC(=O)C(CO)c1ccccc1)C2 (stereo partly drawn)
inactive: Potency [1] | Potency [2] | Potency [3] | Potency [4] | Potency [5] | max activation [16] 5.17% and -0.275% | Potency [17] | Potency [18] | Potency [6] | Potency [15] | Potency [8] | Potency [9] | Potency [10] | Potency [11] | Potency [12] | Potency [13]

C#CCO
inactive: Potency [1] | Potency [2] | Potency [3] | Potency [4] | Potency [5] | Potency [6] | Potency [15] | Potency [7] | Potency [8] | Potency [9] | Potency [10] | Potency [19] | Potency [12] | Potency [13]

Nc1nc(N)c(N)c(N)n1
inactive: Potency [1] | Potency [2] | Potency [3] | Potency [5] | Potency [6] | Potency [15] | Potency [7] | Potency [8] | Potency [9] | Potency [19] | Potency [12] | Potency [13]

N#Cc1c2ccccc2cc2ccccc12
inactive: Potency [1] | Potency [2] | Potency [3] | Potency [6] | Potency [7] | Potency [8] | Potency [9] | Potency [10] | Potency [12] | Potency [13]
active: Potency [5] 27.3 µM | Potency [11] 0.2 µM

CNC(=O)/C=C(\C)OP(=O)(OC)OC
inactive: Potency [1] | Potency [2] | Potency [3] | Potency [4] | Potency [5] | Potency [8] | Potency [10] | Potency [19] | Potency [12] | Potency [13]
active: Potency [6] 39.9 µM | Potency [11] 28.3 µM
